Only a selection was taken, and hits are over-represented in it overall.
DT40 TDP1 no CPT: qHTS for Inhibitors of human tyrosyl-DNA phosphodiesterase 1 (TDP1): qHTS in cells in absence of CPT; DT40 Tdp1-/- hTDP1 cells, no CPT, ATP luminescence, 48 h; Potency, µM (doses to about 46.2 µM), for inactives: at the top dose activity change, negative = growth inhibition, usual class: inhibitors; 420,000 compounds, 15% hits; also: potency is read from the fitted curve at half-maximal effect; nearly all actives have a fitted effect of over 55% in size
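Camptothecin absent (DMSO only). Human TDP1-complemented DT40 knockout cells, 400 cells/well, 37 °C for minimum 48 hr; ATP measured via CellTiter-Glo, 30 min dark incubation, luminescence.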
HT1080 IDH1KD tx: toxicity to HT-1080 IDH1 knockdown cells (counter line); Potency, µM (doses to about 46.1 µM), for inactives: at the top dose activity, negative = toxicity, most hits filed as cytotoxic; HT-1080 IDH1 knockdown viability, ATP luminescence, 48 h; 360,000 compounds, 2% hits;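 also: potency is read from the fitted curve at half-maximal effect; 0% = DMSO wells and -100% = cell-free medium wells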
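Assay cells: HT-1080 with IDH1 knockdown, 750 per well, RPMI/5% FBS. Exposure: 48 h at 37 °C following 2 h pre-incubation. Read: CellTiter-Glo luminescence; fitted concentration-response, curve class assigned.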
12-LOX inh: inhibitors of human 12S-lipoxygenase ALOX12; purified 12hLO, xylenol orange hydroperoxide absorbance; Potency, µM (highest dose often 108 µM), without a hit: at the top dose activity change, negative = inhibition, hits mostly inhibitors; AID 1671190; P18054; 580,000 compounds, 1.1% hits; also: potency is read from the fitted curve at half-maximal effect
Target sequence (P18054 whole entry, looked up): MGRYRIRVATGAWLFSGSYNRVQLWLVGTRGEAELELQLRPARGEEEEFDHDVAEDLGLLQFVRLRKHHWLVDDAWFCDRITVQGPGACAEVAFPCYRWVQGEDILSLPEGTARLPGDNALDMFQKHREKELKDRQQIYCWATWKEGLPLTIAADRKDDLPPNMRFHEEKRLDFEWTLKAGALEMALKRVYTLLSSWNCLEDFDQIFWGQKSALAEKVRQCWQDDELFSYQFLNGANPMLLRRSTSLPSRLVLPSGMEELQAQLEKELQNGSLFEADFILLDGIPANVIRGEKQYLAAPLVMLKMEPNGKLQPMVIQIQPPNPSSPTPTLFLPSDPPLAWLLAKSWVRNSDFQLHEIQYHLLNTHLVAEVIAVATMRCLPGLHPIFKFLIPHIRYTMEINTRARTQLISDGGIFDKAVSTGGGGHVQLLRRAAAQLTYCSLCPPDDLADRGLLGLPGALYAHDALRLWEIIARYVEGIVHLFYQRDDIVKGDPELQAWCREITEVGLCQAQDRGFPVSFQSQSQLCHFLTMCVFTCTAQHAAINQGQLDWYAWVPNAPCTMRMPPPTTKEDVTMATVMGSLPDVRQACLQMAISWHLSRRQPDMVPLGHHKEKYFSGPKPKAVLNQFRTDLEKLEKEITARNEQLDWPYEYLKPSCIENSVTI
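Purified human 12hLO at 150 nM in 25 mM Hepes, 0.01% Triton X-100, pH 7.0, preincubated 15 min at room temperature with compound. Reaction started with 40 uM arachidonic acid, 30 min at room temperature. Hydroperoxide measured by Fe-xylenol orange, 573/405 nm absorbance ratio.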
TDP1 cell CPT: DT40-hTDP1 cell growth loss with CPT | chicken DT40 Tdp1-/-;hTDP1 cells + 20 nM CPT, ATP luminescence, 48 h | Potency, µM (highest dose often 46.2 µM), for the others: top-dose activity change, negative = growth inhibition, usual class: inhibitors | 420,000 compounds, 12% hits | AID 686979; also: potency is read from the fitted curve at half-maximal effect; nearly all actives have a fitted effect of over 55% in size
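Chicken DT40 Tdp1-/- cells complemented with human TDP1, 400 cells/well, exposed to compounds plus 20 nM camptothecin for at least 48 h at 37 C; viability read as ATP content by CellTiter-Glo luminescence.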
HT1080-NT tox: kills 2HG-producing HT-1080-NT fibrosarcoma cells. HT-1080-NT fibrosarcoma viability, CellTiter-Glo ATP luminescence, 48 h. Potency, µM (doses to about 46.1 µM), inactives show at the top dose activity, negative = less viability, actives largely listed as cytotoxic. 360,000 compounds, 1.6% hits;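 also: NT is the 2HG producing partner of a matched IDH1 knockdown line; potency is read from the fitted curve at half-maximal effect; 0% = DMSO-treated cells and -100% = media-only wells without cells; nearly all actives have a fitted effect of over 55% in size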
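HT-1080-NT fibrosarcoma cells (2HG-overproducing), 750 cells/well in RPMI with 5% FBS, dosed after 2 h and incubated 48 h at 37C. CellTiter-Glo luminescence normalized to DMSO and no-cell wells; concentration-response curves fitted and classed.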
IL-1B inflam inh: inflammasome signaling inhibition, IL-1 beta readout | 360,000 compounds, 4.7% hits | AID 743279 | activity change, % at 57.5 µM | THP-1 LPS/ATP IL-1B secretion, AlphaLISA, 16 h; hits give low values; in the data active = activity change below about -50%; inconclusive = mostly about -30% to -49%
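THP-1 cells pretreated 1 hr with compounds (up to 57.5 uM final), then stimulated with LPS (250 ng/mL final) plus ATP (1.25 mM final); secreted IL-1B measured by AlphaLISA after 16 hr, decreased signal indicating inhibition.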
* hit, by the source's call; i = inactive; u = inconclusive; x = no result shown; [ ] = remark or other dose. Unless noted, calls follow the shape of the dose curve; as a rule, active = well fitted curve in the direction sought with a large enough effect; inconclusive = small, poorly fitted or top-dose-only effect, or another doubt; inactive = no such curve, though single readings can be large; an effect the other way counts as inactive or inconclusive. Unless noted, % is scaled to controls: 0 for no effect and ±100 for the full control effect.

SMILES	DT40 TDP1 no CPT	HT1080 IDH1KD tx	12-LOX inh	TDP1 cell CPT	HT1080-NT tox	IL-1B inflam inh
COc1cc(OC)c(OC)cc1/C=C/c1cc(C(=O)O)c2ccccc2n1	-1%	1%	-16%	9%	26%	6
Cc1ccc(NC(=O)COC(=O)c2ccccc2OCC(=O)Nc2ccc(Br)cc2)c(Br)c1	-21%	-4%	x	-14%	-1%	x
Cc1ccc(-n2c(SCc3cn4ccsc4n3)nc3ccccc3c2=O)cc1	21µM*	-28%	i	u	-9%	-21
CC(=O)Nc1ccc(CN2CCCC3(C2)NC(=O)c2ccccc2O3)cc1 (configuration not stated)	x	x	42%	x	x	x
O=C(Cc1ccc(NC(=O)C2CCCN(C(=O)c3ccccc3)C2)cc1)Nc1cccc(C(=O)N2CCCCC2)c1 (configuration not stated)	x	x	-1%	x	x	x
COc1ccccc1N1CCN(C(=O)CSc2nc3ccccc3nc2N2CCC(C)CC2)CC1	23µM*	-3%	0%	21µM*	-8%	u
COc1ccc(C2=NN(C(=O)COc3ncnc4ccccc34)C(c3ccco3)C2)cc1 (configuration not stated)	26µM*	u	1%	-70%	-17%	u
CCOC(=O)c1ccccc1Nc1cc(C)nc2nc(-c3ccco3)nn12	16µM*	x	-24%	u	x	x
Cc1ccccc1C(=O)Nc1ccnn1C1CCN(C(C)Cc2ccccc2F)CC1 (configuration not stated)	-54%	-22%	-4%	23µM*	-14%	-7
N#C/C(=C/c1cccn1-c1cccc(C(F)(F)F)c1)c1ccc([N+](=O)[O-])cc1	x	x	2%	x	x	x
C1CCNC(CN2CCOCC2)CC1 (configuration not stated)	x	x	27%	x	x	x
O=C(N[C@@H]1CN(C(=O)Nc2ccccc2)CCC[C@H]1O)c1ccc(OCCN2CCCC2)cc1	x	x	-16%	x	x	x
Cn1c(=O)nc2n(Cc3ccccc3)c3cccc(Cl)c3cc-2c1=O	29µM*	20%	-25%	u	15%	11
CC(C)(C)OC(=O)NCCCC[C@H](NC(=O)c1[nH]cnc1C(=O)Nc1ccc(Cl)cc1)C(=O)OC(C)(C)C	16µM*	u	x	u	u	-58*
O=C(NN=c1c(=O)c2ccccc2c1=O)c1ccccc1	18µM*	0%	5%	18µM*	12%	u
Cc1ccc(Cn2ccc(=O)c(OCc3ccccc3)c2C)cc1	u	14%	-23%	u	8%	16
CC1=C(C#N)C(=O)NC(=O)/C1=C\c1ccc(-c2cc(C)c(C)cc2[N+](=O)[O-])o1	u	4%	24%	u	0%	1
Cc1ccc(F)cc1C(=O)N1CCCC(c2cc(C(=O)NCc3ccc(F)cc3)no2)C1 (configuration not stated)	15µM*	-21%	-2%	u	-20%	u
COc1cccc(/C(O)=C2/C(=O)C(=O)N(c3cc(C)on3)C2c2cccs2)c1 (configuration not stated)	3.7µM*	u	u	u	u	1
COc1ccc(-c2nc3cnc(N4CCOCC4)nc3n(Cc3cccs3)c2=O)cc1	-2%	x	u	-23%	x	x
CC(C)N(C(=O)COc1ccc2ccc(=O)oc2c1)c1ccccc1	x	x	-9%	x	x	x
CCC(CC)C(=O)Nc1nnc(SCC(=O)N2CCN(c3ccccc3OC)CC2)s1	21µM*	-9%	-1%	21µM*	-11%	-15
COc1ccc(CNC(=O)c2ccc(-c3cnn(C)c3)c3ccoc23)cc1OC	u	-5%	4%	-73%	1%	-22
O=C(Nc1ccc2[nH]ccc2c1)C1=NO[C@@H]2CN(Cc3ccc(F)cc3)C[C@H]12	x	x	-2%[176 µM]	x	x	x
Cc1c(C(=O)OCCOc2ccccc2)[nH]c2c1C(=O)CC(c1ccccc1)C2 (configuration not stated)	0.15µM*	x	2%	0.23µM*	x	x
SMILES	DT40 TDP1 no CPT	HT1080 IDH1KD tx	12-LOX inh	TDP1 cell CPT	HT1080-NT tox	IL-1B inflam inh
COc1cc(/C=C/c2nc(C#N)c(NC3CC3)o2)cc(OC)c1OC	x	x	-51%	x	x	x
COc1ccc(-c2cc(C[C@@H]3CC[C@H](O)[C@@H](CNC(=O)c4ccc5c(c4)OCO5)O3)no2)cc1	x	x	-22%	x	x	x
N#CC1=C(N)C(C#N)(C#N)[C@H](c2ccncc2)[C@H]2CC3(CC=C12)OCCO3	-17%	-4%	-3%	u	-3%	7
Cc1csc(NC(=O)CSc2nnc(Cn3c(=O)sc4ccccc43)n2-c2ccccc2)n1	-100%	-7%	379%	7.3µM*	-2%	u
C=CCc1ccccc1OCC(=O)N/N=C/c1ccc(OC(C)=O)cc1OC(C)=O	6.5µM*	u	0%	5.8µM*	-30%	57
OCC1(Cc2ccccc2)CCN(Cc2cnc(-c3ccc(Cl)cc3)nc2)CC1	23µM*	26µM*	u	u	u	-94*
CC(C)CN1CCN(CCc2ccccc2)CC1	x	x	3%	x	x	x
COc1cccc(-c2cnc(C(O)c3ccc(Cl)c(Cl)c3)[nH]2)c1 (configuration not stated)	u	-18%	-3%	21µM*	-4%	21
COc1ccc(-n2c(=O)c3c(c4cc(OC)ccc4n3C)n(C)c2=O)cc1	1%	x	-4%	-2%	x	x
COC(=O)CNC(=O)Cc1ccc(NC(=O)C2=COCC2)cc1	x	x	0%	x	x	x
CCOc1ccc(Nc2ncnc3onc(-c4ccc(Cl)cc4)c23)cc1	u	x	-26%	u	x	x
COc1cc(OC)cc(C2=Cc3ccc(OC)cc3C(CC(C)=O)N2c2ccc(C#CC3(N)CCCCC3)cc2)c1 (configuration not stated)	26µM*	26µM*	-95%	5.2µM*	16µM*	-22
CCCC(C)N1CC2(CCN(C(=O)c3cnn4ccccc34)CC2)OC1=O (configuration not stated)	x	x	25%	x	x	x
N#C/C(=C\Nc1ccc2c(c1)OCCO2)c1nc2ccccc2[nH]1	21µM*	-9%	-16%	u	0%	-24
COc1cccc(C(=O)NCC(=O)OCc2cc(=O)n3c(C)csc3n2)c1	-12%	x	-17%	-11%	x	x
COc1ccc2cc(-c3[nH]ncc3CN3CCCN(c4ccccc4)CC3)ccc2c1	u	u	-24%	23µM*	u	u
COC(=O)[C@@H]1CCCN1Cc1ccc2c(c1)CN(Cc1cccn1-c1ccccn1)CCO2	-13%	x	3%	9%[9.04 µM]	x	x
Cc1cc(C)c(S(=O)(=O)NCc2ccc3c(c2)CCN3C(=O)c2ccccc2)c(C)c1	10µM*	x	-16%	15µM*	x	x
O=C(NCC1CCCCC1)c1ccc(CN2C(=O)NC3(CCS(=O)(=O)CC3)C2=O)cc1	x	x	2%	x	x	x
CN(C)c1ccc(/C=C2/C=C(c3ccc4c(c3)CCCC4)OC2=O)cc1	u	11%	3%	u	4%	10
COc1ccc(C(CNC(=O)CCc2nnc(-c3ccccc3)o2)N(C)C)cc1 (configuration not stated)	x	x	14%	x	x	x
CC(=O)Nc1ccc(NC(=O)C2CCCCN2S(=O)(=O)c2ccc(C(C)(C)C)cc2)cc1 (configuration not stated)	u	-20%	-26%	23µM*	-15%	13

Compound activity: PubChem, National Center for Advancing Translational Sciences (NCATS)
